Assay [1] in a line: HepG2 liver cancer cell viability effects, profiling panel, resazurin fluorescence, 24 h, PK04 Diversity Set (AID 1172). Particulars: higher = more signal.
Assay [2] is described as follows: basal S. cerevisiae growth modulation, no modifier, primary screen, OD600, strain BY4716, 24 h, basal condition (AID 1173). The settings on record: OD600, 24 h, higher = more signal, called active from +8 up or from −8 down.
Assay [3] can be described thus: MM1S myeloma cell viability, profiling panel, resazurin fluorescence, basal, 24 h, PK04 Diversity Set (AID 1174).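 Note: MM1S multiple myeloma cell line.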 Particulars: higher = more signal, called active from +8 up or from −8 down. On the technique in general: Alamar Blue is a resazurin reagent that responds to reducing activity.
The target of assay [4] is Dihydroorotate dehydrogenase (quinone), mitochondrial (Plasmodium falciparum (isolate 3D7)) (UniProt Q08210). Briefly: PfDHODH enzyme inhibitors, primary screen, biochemical, C-terminal His tag, absorbance 600 nm (AID 1175).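 Note: recombinant parasite enzyme with a five histidine tag at its C terminus.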 The settings on record: DCIP absorbance 600 nm, higher = more signal, called active from +8 up or from −8 down.
Sequence of Dihydroorotate dehydrogenase (quinone), mitochondrial (Plasmodium falciparum (isolate 3D7)) (Q08210 whole entry, looked up): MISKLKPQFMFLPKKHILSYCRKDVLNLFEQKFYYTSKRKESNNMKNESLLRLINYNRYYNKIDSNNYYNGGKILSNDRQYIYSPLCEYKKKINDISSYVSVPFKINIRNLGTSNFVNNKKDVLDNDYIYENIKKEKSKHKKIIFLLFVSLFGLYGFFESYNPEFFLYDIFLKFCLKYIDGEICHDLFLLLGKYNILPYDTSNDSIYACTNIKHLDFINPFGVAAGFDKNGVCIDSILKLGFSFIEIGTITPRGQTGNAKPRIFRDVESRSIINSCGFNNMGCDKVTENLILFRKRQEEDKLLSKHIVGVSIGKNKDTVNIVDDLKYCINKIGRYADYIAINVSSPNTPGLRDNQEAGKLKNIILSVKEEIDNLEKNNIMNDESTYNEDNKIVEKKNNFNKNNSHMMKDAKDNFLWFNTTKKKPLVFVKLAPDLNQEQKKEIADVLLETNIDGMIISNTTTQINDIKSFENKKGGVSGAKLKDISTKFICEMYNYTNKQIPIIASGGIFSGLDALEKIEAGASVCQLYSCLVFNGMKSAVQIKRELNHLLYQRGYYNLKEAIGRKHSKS
Assay [5] is described as follows: P. aeruginosa biofilm formation inhibitors, primary screen, strain PAO1, LB-PBS medium, absorbance 600 nm (AID 1176). Particulars: P. aeruginosa PAO1 growth/biofilm, A600, 12 h; higher = more signal.
Assay [6] is described as follows: S. cerevisiae RM11-1a growth modifiers, primary screen, strain RM11-1a, OD600, basal, 24 h (AID 1177).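 Note: cultures grown under basal conditions with no added stressor.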 The settings on record: OD600, 24 h, higher = more signal, called active from +8 up or from −8 down.
The nature of assay [7]: E. coli acrAB mutant growth effects, primary screen, E. coli filamentation inducers, strain DRC39, OD650, 24 h (AID 1178).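 Note: growth measured as culture turbidity by optical density at 650 nm.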 Particulars: higher = more signal, called active from +8 up or from −8 down.
A short description of assay [8]: E. coli acrAB mutant growth effects, primary screen, E. coli filamentation inducers, strain DRC39, OD650, 48 h (AID 1179).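 Note: screen aims at cell division blockers that make cells filament.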 The settings on record: E. coli DRC39 delta-acrAB growth, higher = more signal, called active from +8 up or from −8 down.
The nature of assay [9]: RPMI8226 myeloma cell viability, profiling panel, resazurin fluorescence, basal, 24 h, PK04 Diversity Set (AID 1180).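 Note: RPMI8826 multiple myeloma cell line at 5000 cells per well.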 Particulars: higher = more signal.
Assay [10] has as its target E3 ubiquitin-protein ligase XIAP (Homo sapiens) (UniProt P98170). The assay can be described thus: XIAP binders, primary screen, biophysical, small-molecule microarray, fluorescence 635 nm (AID 1181).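 Note: score merges 667 nm emission and signal to noise over triplicate slides.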 Particulars: small-molecule microarray binding, higher = more signal.
The test system of assay [11] is XIP peptide (Xip251-270) binding. Briefly: small-molecule binders of XIP peptide, primary screen, biochemical, small-molecule microarray, fluorescence 635/667 nm, 0.1 µg/mL protein (AID 1182). The settings on record: fluorescent protein binding, 635 nm, higher = more signal, called active from +8 up or from −8 down.
The next assay has as its system XIP peptide (Xip251-270). The assay can be described thus: small-molecule binders of XIP peptide, primary screen, biochemical, small-molecule microarray, fluorescence 635/667 nm, 0.5 µg/mL protein (AID 1183). The settings on record: small-molecule microarray binding, fluorescence 635 nm; higher = more signal.
Assay [12] in a line: Plasmodium falciparum growth inhibition, primary screen, strain 3D7, DAPI fluorescence, 100 nL (AID 1184).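 Note: parasites grown inside human red blood cells in medium with human serum.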 Particulars: P. falciparum 3D7 growth, 3 d, higher = more signal.
In assay [13] the target is Homeobox protein Hox-A13 (Mus musculus) (UniProt Q62424). Briefly: inhibitors of HoxA13-DNA binding, primary screen, biochemical, fluorescence polarization, labeled oligonucleotide (AID 1185). Particulars: 15 min, higher = more signal, called active from +8 up or from −8 down. Background: Fluorescence polarisation rises when a labelled molecule tumbles more slowly, as on binding a larger partner.
Sequence of Homeobox protein Hox-A13 (Mus musculus) (Q62424 whole entry, looked up): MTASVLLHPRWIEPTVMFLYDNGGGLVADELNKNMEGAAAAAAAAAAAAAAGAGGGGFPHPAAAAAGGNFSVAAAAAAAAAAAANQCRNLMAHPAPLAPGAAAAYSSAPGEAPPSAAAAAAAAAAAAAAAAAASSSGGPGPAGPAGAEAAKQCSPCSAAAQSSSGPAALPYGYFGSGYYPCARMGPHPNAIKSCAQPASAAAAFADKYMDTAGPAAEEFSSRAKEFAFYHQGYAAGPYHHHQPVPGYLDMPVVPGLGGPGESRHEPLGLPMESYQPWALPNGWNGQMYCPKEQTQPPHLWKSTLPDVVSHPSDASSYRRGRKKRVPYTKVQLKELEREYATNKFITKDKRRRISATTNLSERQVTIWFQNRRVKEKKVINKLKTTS

Assay [14] is described as follows: inhibitors of hydroxyurea-induced Chk1 phosphorylation, primary screen, imaging, HeLa, phospho-Chk1 antibody, percent positive cells (AID 1186). Particulars: hydroxyurea-induced phospho-Chk1 immunofluorescence imaging, higher = more signal.
Assay [15] can be described thus: inhibitors of hydroxyurea-induced Chk1 phosphorylation, primary screen, imaging, HeLa, phospho-Chk1 nuclear intensity (AID 1187). Particulars: hydroxyurea-induced phospho-Chk1 immunofluorescence imaging, higher = more signal.

Molecules are shown by their SMILES. The source made the active and inactive calls. Unless noted, the rule behind the calls is not given here.

Sequence of E3 ubiquitin-protein ligase XIAP (Homo sapiens) (P98170 whole entry, looked up): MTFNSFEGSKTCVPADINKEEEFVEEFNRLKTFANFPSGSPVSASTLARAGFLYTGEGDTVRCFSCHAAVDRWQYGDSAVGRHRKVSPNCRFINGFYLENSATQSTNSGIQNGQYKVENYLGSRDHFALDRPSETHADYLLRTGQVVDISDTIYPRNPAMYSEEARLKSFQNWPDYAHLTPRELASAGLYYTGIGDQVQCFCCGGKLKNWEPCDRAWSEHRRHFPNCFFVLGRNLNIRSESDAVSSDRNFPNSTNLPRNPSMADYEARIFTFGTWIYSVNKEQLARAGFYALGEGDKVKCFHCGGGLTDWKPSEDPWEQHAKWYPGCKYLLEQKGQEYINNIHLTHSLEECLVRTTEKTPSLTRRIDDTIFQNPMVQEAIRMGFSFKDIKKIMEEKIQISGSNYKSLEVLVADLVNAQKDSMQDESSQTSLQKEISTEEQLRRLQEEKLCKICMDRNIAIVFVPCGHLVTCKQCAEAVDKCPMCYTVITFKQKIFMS

Take `COC(=O)C(CC#Cc1ccc2c(c1)[C@]1(C(=O)N2)[C@H](C(=O)N2CCCCCCC2)[C@H]2C(=O)O[C@H](c3ccccc3)[C@H](c3ccccc3)N2[C@@H]1c1ccc(O)cc1)C(=O)OC`: the z-score is 0.436 in assay [1]; -0.636 (inactive) in assay [2]; 0.636 (inactive) in [3]; 0.473 (inactive) in [5]; -0.016 (inactive) in assay [6]; -0.177 (inactive) in assay [7]. In addition, the z-score is -0.312 (inactive) in assay [8]; 0.402 in assay [9]; -1.39 in assay [12]; 1.11 (inactive) in [13]; -0.197 (inactive) in assay [14]; -0.109 (inactive) in assay [15]. For the same molecule, the composite z-score in assay [4] is -0.665 (inactive); in assay [10], 0.0512; in assay [11], 0.431 (inactive); in the assay on XIP peptide (Xip251-270), 0.459.
As to `C=CC[C@]1(C(=O)N2CCCCC2)N=C(c2ccc(OCCCO)cc2)O[C@H]1c1ccccc1N=[N+]=[N-]`, the z-score in assay [1] was -0.0748; in assay [2], -0.807 (inactive); in assay [3] it was -1.91 (inactive); in assay [5], 0.274 (inactive); in assay [6], 1.55 (inactive); in assay [7], 0.16 (inactive). Moreover, the z-score in assay [8] was -0.58 (inactive); in assay [9] it was -1.15; in [12], -2.21; in assay [13] it was -3.92 (inactive); in assay [14], -0.135 (inactive); in assay [15] it was 0.224 (inactive). Besides, the composite z-score in assay [4] was 2.06 (inactive); in assay [10], 1.74; in assay [11], 1.01 (inactive); in the assay with XIP peptide (Xip251-270), 0.851.
Take `COCCOC(=O)N1C(=O)[C@@]2(c3cc(C#CC4=CCCCC4)ccc31)[C@H](c1ccc(O)cc1)N1[C@H](c3ccccc3)[C@H](c3ccccc3)OC(=O)[C@H]1[C@@H]2C(=O)N1CCCCCCC1`: the z-score in [1] is 0.32; in [2], -0.615 (inactive); in [3], 1.17 (inactive); in [5] it was 1.35 (inactive); in [6], 0.19 (inactive); in [7], 0.15 (inactive). In addition, the z-score in assay [8] is 1.29 (inactive); in [9], 0.768; in [12], -1.66; in assay [13], 2.08 (inactive); in [14] it was -0.104 (inactive); in assay [15] it was 0.0587 (inactive). Moreover, the composite z-score is 0.104 (inactive) in assay [4], -0.445 in assay [10], 0.505 (inactive) in assay [11] and 0.678 in the assay with XIP peptide (Xip251-270).
With `COc1ccc(C(=O)Nc2ccc(CN3C(=O)[C@]4(O[C@H](CCn5cc(CCO)nn5)[C@@H]([Si](C)(C)c5ccc(OC)cc5)[C@@H]4C)c4ccccc43)cc2)cc1`, the z-score in assay [1] was -2.97; in assay [2] it was -5.51 (inactive); in assay [3], -6.19 (inactive); in assay [5], 0.307 (inactive); in assay [6] it was 2.44 (inactive); in [7], 1.09 (inactive). The z-score in [8] is 0.72 (inactive); in assay [9], -3.23; in [12], -2.78; in [13] it was -3.55 (inactive); in assay [14], 0.188 (inactive); in assay [15], 0.686 (inactive). The composite z-score is 0.597 (inactive) in assay [4], -0.0129 in assay [10], -0.154 (inactive) in assay [11] and 0.621 with XIP peptide (Xip251-270).
As for `[N-]=[N+]=NCc1ccccc1C[C@]1(C(=O)N2CCCCC2)N=C(c2ccc(OCCCO)cc2)O[C@H]1c1ccccc1CN=[N+]=[N-]`, the z-score in assay [1] was -0.182; in [2], 1.06 (inactive); in [3] it was -1.32 (inactive); in [5], 1.76 (inactive); in assay [6], 0.736 (inactive); in [7] it was 0.0687 (inactive). Besides, the z-score in [8] was -0.352 (inactive); in assay [9], -2.22; in assay [12] it was -2.32; in [13] it was 1.1 (inactive); in assay [14] it was -0.0016 (inactive); in assay [15], 0.164 (inactive). In addition, the composite z-score in assay [4] is -0.266 (inactive); in assay [10], 0.377; in assay [11], 1.52 (inactive); in the assay on XIP peptide (Xip251-270), 0.811.
Turning to `[N-]=[N+]=NCc1ccccc1C[C@@]1(C(=O)O)N=C(c2ccc(OCCCO)cc2)O[C@@H]1c1ccccc1N=[N+]=[N-]`, the z-score is 0.0549 in assay [1]; -1 (inactive) in [2]; -1.47 (inactive) in assay [3]; 0.755 (inactive) in assay [5]; -0.268 (inactive) in assay [6]; 0.604 (inactive) in assay [7]. In addition, the z-score in assay [8] is 0.331 (inactive); in assay [9], -0.876; in [12], -2.15; in [13] it was -4.16 (inactive); in assay [14], -1.08 (inactive); in assay [15], -0.884 (inactive). The composite z-score is 0.313 (inactive) in assay [4], 0.0524 in assay [10], -0.321 (inactive) in assay [11] and 0.908 in the assay on XIP peptide (Xip251-270).
On to `Cc1ccc(S(=O)(=O)N2[C@@H](c3ccccc3)C(C(=O)O)=CC[C@H]2c2ccccc2)cc1`, for which the z-score is -1.18 in assay [1]; 0.131 (inactive) in assay [2]; -2.14 (inactive) in assay [3]; -0.0727 (inactive) in assay [5]; 0.256 (inactive) in assay [6]; -0.992 (inactive) in assay [7]. The z-score in assay [8] was -1.25 (inactive); in assay [9] it was -1.8; in assay [12] it was -1.02; in assay [13] it was -3.76 (inactive); in [14], -0.354 (inactive); in [15] it was -0.449 (inactive). Also, the composite z-score in assay [4] was 1.03 (inactive); in assay [10], 0.261; in assay [11], -0.141 (inactive); in the assay on XIP peptide (Xip251-270), 0.0514.
`C#CCCCON=C1C[C@@H](O)[C@@H](O)[C@@H]2[C@@H]3C(=O)N(Cc4ccc5c(c4)OCO5)C(=O)[C@@H]3CC[C@@H]12`: the z-score was 0.606 in assay [1]; 0.532 (inactive) in assay [2]; 0.241 (inactive) in [3]; -0.993 (inactive) in [5]; 0.577 (inactive) in [6]; 0.571 (inactive) in assay [7]. The z-score in assay [8] is 0.186 (inactive); in assay [9], 1.42; in assay [12] it was -0.0159; in assay [13], -0.476 (inactive). Besides, the composite z-score was 0.175 (inactive) in assay [4], 0.0785 in assay [10], 0.32 (inactive) in assay [11] and 0.104 in the assay with XIP peptide (Xip251-270).
In the case of `O=C1C[C@@](C(=O)NC2CC2)(c2ccc([N+](=O)[O-])cc2)[C@@H](c2ccc(CO)cc2I)N1CC12CC3CC(CC(C3)C1)C2`, the z-score in [1] is -3.54; in [2], 0.579 (inactive); in assay [3], -6.88 (inactive); in assay [5] it was 1.2 (inactive); in [6] it was 2.54 (inactive); in assay [7], -0.56 (inactive). Besides, the z-score in [8] was -0.869 (inactive); in assay [9], -5.45; in assay [12], -1.29; in assay [13], -3.64 (inactive); in assay [14] it was -0.174 (inactive); in assay [15], -0.372 (inactive). Moreover, the composite z-score in assay [4] was 1.59 (inactive); in assay [10], -0.095; in [11], 0.479 (inactive); in the assay on XIP peptide (Xip251-270), 0.687.

(Values after PubChem BioAssay.)
